The values that follow come from PubChem BioAssay (EPA / NIEHS).

By AC50 is commonly meant the concentration giving half of the maximal activity seen.

Settings in all cases: mRNA level, 48 h; actives raise or lower the signal
Read-out in one experiment: Caspase-3 (Homo sapiens) (UniProt P42574)
Put plainly: LTEA_HepaRG_CASP3: Life Technologies and Expression Analysis (LTEA) Assay for cysteine-aspartic acid protease (CASP3) using HepaRG (AID 2283477). An outline of the steps:
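Transcript-level assay: CASP3 mRNA in human HepaRG after 48 h treatment, eight half-log concentrations from 100 uM in 0.5% DMSO, quantified by qRT-PCR.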

Read-out in experiment [1]: Cytochrome P450 (CYP24A1), CYP24A1 (gene 1591)
Nature of the experiment: LTEA_HepaRG_CYP24A1: Life Technologies and Expression Analysis (LTEA) Assay for Cytochrome P450 (CYP24A1) using HepaRG (AID 2283478). An outline of the steps:
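Gene expression of CYP24A1 by TaqMan qRT-PCR in HepaRG after 48 h treatment, highest concentration 100 uM; activity fitted in both directions relative to DMSO vehicle.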

Read-out in experiment [2]: Cytochrome P450 (CYP1A2), CYP1A2 (gene 1544)
Put plainly: LTEA_HepaRG_CYP1A2: Life Technologies and Expression Analysis (LTEA) Assay for Cytochrome P450 (CYP1A2) using HepaRG (AID 2283479). An outline of the steps: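 In duplicate wells, HepaRG cultures maintained in 0.5% DMSO were treated 48 h across an 8-point, half-log series topping at 100 uM; phenobarbital (1 mM) served as induction control. Expression was read by qRT-PCR.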

Read-out in experiment [3]: cysteine-aspartic acid protease (CASP8), CASP8 (gene 841)
Nature of the experiment: LTEA_HepaRG_CASP8: Life Technologies and Expression Analysis (LTEA) Assay for cysteine-aspartic acid protease (CASP8) using HepaRG (AID 2283480). An outline of the steps: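 Differentiated HepaRG cells in serum-free induction medium, 48 h exposure, eight-point half-log series from 100 uM in 0.5% DMSO, duplicates. CASP8 mRNA by qRT-PCR, normalized to ACTB, GAPDH, POLR2A; bidirectional fit versus DMSO.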

Read-out in experiment [4]: Cytochrome P450 (CYP2B6), CYP2B6 (gene 1555)
Nature of the experiment: LTEA_HepaRG_CYP2B6: Life Technologies and Expression Analysis (LTEA) Assay for Cytochrome P450 (CYP2B6) using HepaRG (AID 2283481). An outline of the steps:
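Human HepaRG, 48 h dosing, 0.5% DMSO vehicle, top dose 100 uM. CYP2B6 transcript by qRT-PCR, housekeeping-normalized, bidirectional curve fit.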

Read-out in experiment [5]: Cytochrome P450 2C19 (Homo sapiens) (UniProt P33261)
Put plainly: LTEA_HepaRG_CYP2C19: Life Technologies and Expression Analysis (LTEA) Assay for CYP2C19 using HepaRG (AID 2283482). An outline of the steps:
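Endpoint: CYP2C19 mRNA change, bidirectional fit vs 0.5% DMSO. Cells: HepaRG, 48 h exposure, eight-point series topping at 100 uM. Quantitation: qRT-PCR normalized to ACTB, GAPDH, POLR2A.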

Read-out in the next experiment: CYP2C8 (gene 1558)
Put plainly: LTEA_HepaRG_CYP2C8: Life Technologies and Expression Analysis (LTEA) Assay for CYP2C8 using HepaRG (AID 2283483). An outline of the steps:
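Differentiated HepaRG cells in serum-free induction medium exposed 48 h in duplicate to 8 half-log concentrations from 100 uM in 0.5% DMSO. CYP2C8 mRNA by qRT-PCR normalized to ACTB, GAPDH, POLR2A; bidirectional fit versus DMSO.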

Read-out in the next experiment: CYP2C9 (gene 1559)
Put plainly: LTEA_HepaRG_CYP2C9: Life Technologies and Expression Analysis (LTEA) Assay for CYP2C9 using HepaRG (AID 2283484). An outline of the steps:
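Differentiated human HepaRG cells in serum-free induction medium were exposed 48 h to chemicals in 8-point half-log series from 100 uM (0.5% DMSO), in duplicate. CYP2C9 mRNA was measured by qRT-PCR, normalized to ACTB/GAPDH/POLR2A, with bidirectional fitting versus DMSO.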

Read-out in the next experiment: CYP2E1 (gene 1571)
Nature of the experiment: LTEA_HepaRG_CYP2E1: Life Technologies and Expression Analysis (LTEA) Assay for CYP2E1 using HepaRG (AID 2283485). An outline of the steps: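 Differentiated HepaRG cells were treated in duplicate for 48 h with chemicals in 0.5% DMSO, from 100 uM downward in half-log dilutions. RNA was then analysed by qRT-PCR for CYP2E1 induction or loss.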

Read-out in another experiment: CYP4A11 (gene 1579)
Nature of the experiment: LTEA_HepaRG_CYP4A11: Life Technologies and Expression Analysis (LTEA) Assay for CYP4A11 using HepaRG (AID 2283486). An outline of the steps: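 Human hepatic HepaRG cultures receive duplicate 48 h exposures across a concentration-response series topping at 100 uM. Expression changes in CYP4A11 are measured by qRT-PCR relative to DMSO controls.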

Read-out in experiment [6]: Cytochrome P450 3A4 (Homo sapiens) (UniProt P08684)
Put plainly: LTEA_HepaRG_CYP3A4: Life Technologies and Expression Analysis (LTEA) Assay for CYP3A4 using HepaRG (AID 2283487). An outline of the steps: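 HepaRG, 48 h exposure, 8-pt CRC from 100 uM (half-log), 0.5% DMSO, duplicates; serum-free induction medium. Readout: CYP3A4 mRNA, qRT-PCR, ACTB/GAPDH/POLR2A normalization. Bidirectional fit vs DMSO.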

Read-out in experiment [7]: DNA damage-inducible transcript 3 (DDIT3), DDIT3 (gene 1649)
Nature of the experiment: LTEA_HepaRG_DDIT3: Life Technologies and Expression Analysis (LTEA) Assay for DNA damage-inducible transcript 3 (DDIT3) using HepaRG (AID 2283488). An outline of the steps: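 Changes in DDIT3 transcript, in either direction relative to 0.5% DMSO vehicle, were quantified by TaqMan qRT-PCR after 48 h chemical exposure of HepaRG cells at 8 concentrations, maximum 100 uM.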

Read-out in experiment [8]: Pro-epidermal growth factor (Homo sapiens) (UniProt P01133)
Put plainly: LTEA_HepaRG_EGF: Life Technologies and Expression Analysis (LTEA) Assay for Epidermal growth factor (EGF) using HepaRG (AID 2283489). An outline of the steps:
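Concentration-response mRNA assay: HepaRG cells dosed 48 h (max 100 uM, 0.5% DMSO), EGF measured by qRT-PCR and normalized to ACTB/GAPDH/POLR2A.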

Read-out in experiment [9]: Early growth response protein 1 (EGR1) transcription factor, EGR1 (gene 1958)
Put plainly: LTEA_HepaRG_EGR1: Life Technologies and Expression Analysis (LTEA) Assay for Early growth response protein 1 (EGR1) transcription factor using HepaRG (AID 2283490). An outline of the steps:
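Differentiated HepaRG cells in serum-free induction medium exposed 48 hours, duplicate, to 8 half-log concentrations up to 100 uM in 0.5% DMSO. EGR1 mRNA measured by TaqMan qRT-PCR, normalized to ACTB, GAPDH, POLR2A; bidirectional fit versus DMSO.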

Read-out in experiment [10]: Ezrin (EZR), EZR (gene 7430)
Nature of the experiment: LTEA_HepaRG_EZR: Life Technologies and Expression Analysis (LTEA) Assay for Ezrin (EZR) using HepaRG (AID 2283491). An outline of the steps:
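Read-out is EZR transcript level by qRT-PCR, normalized to three housekeeping genes and fitted bidirectionally against the DMSO control. Human HepaRG cells received test chemicals for 48 h at eight half-log concentrations up to 100 uM in 0.5% DMSO.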

Read-out in experiment [11]: Cytochrome P450 3A7 (Homo sapiens) (UniProt P24462)
Nature of the experiment: LTEA_HepaRG_CYP3A7: Life Technologies and Expression Analysis (LTEA) Assay for CYP3A7 using HepaRG (AID 2283492). An outline of the steps: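 qRT-PCR of CYP3A7 in HepaRG lysates after 48 h treatment; concentration-response (8 points, max 100 uM) analysed bidirectionally relative to 0.5% DMSO controls.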

Read-out in another experiment: CYP3A5 (gene 1577)
Nature of the experiment: LTEA_HepaRG_CYP3A5: Life Technologies and Expression Analysis (LTEA) Assay for CYP3A5 using HepaRG (AID 2283493). An outline of the steps: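 mRNA induction or loss of CYP3A5 assessed in HepaRG after 48 h dosing, 100 uM top concentration, duplicate wells; TaqMan qRT-PCR with ACTB, GAPDH, POLR2A normalization; 0.5% DMSO as negative control.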

Read-out in experiment [12]: Fatty Acid-Binding Protein 1 (FABP1), FABP1 (gene 2168)
Nature of the experiment: LTEA_HepaRG_FABP1: Life Technologies and Expression Analysis (LTEA) Assay for Fatty Acid-Binding Protein 1 (FABP1) using HepaRG (AID 2283494). An outline of the steps: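 Differentiated human HepaRG cells exposed 48 h in serum-free induction medium to eight half-log concentrations up to 100 uM (0.5% DMSO), duplicate. FABP1 mRNA by qRT-PCR, normalised to ACTB, GAPDH, POLR2A; bidirectional fitting against DMSO.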

Read-out in experiment [13]: Cytochrome P450 4A22 (Homo sapiens) (UniProt Q5TCH4)
Nature of the experiment: LTEA_HepaRG_CYP4A22: Life Technologies and Expression Analysis (LTEA) Assay for Cytochrome P450 4A22 (CYP4A22) using HepaRG (AID 2283495). An outline of the steps:
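Concentration-response (8 points, max 100 uM, 0.5% DMSO) in human HepaRG liver cells after 48 h exposure. CYP4A22 mRNA by TaqMan qRT-PCR with housekeeping-gene normalization.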

Read-out in experiment [14]: Cytochrome P450 7A1 (Homo sapiens) (UniProt P22680)
Nature of the experiment: LTEA_HepaRG_CYP7A1: Life Technologies and Expression Analysis (LTEA) Assay for Cytochrome P450 7A1 (CYP7A1) using HepaRG (AID 2283496). An outline of the steps:
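Gene expression endpoint in human HepaRG liver cells treated for 48 h with test chemicals (up to 100 uM, 0.5% DMSO). Values come from bidirectional concentration-response fitting versus DMSO.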

Calls of active or inactive are those of the source. How the source made its calls: active means hit-call score of the fitted dose curve at least 0.9, where 1 is the maximum; inactive means score below 0.9.

Sequence of Cytochrome P450 3A4 (Homo sapiens) (P08684 whole entry, looked up): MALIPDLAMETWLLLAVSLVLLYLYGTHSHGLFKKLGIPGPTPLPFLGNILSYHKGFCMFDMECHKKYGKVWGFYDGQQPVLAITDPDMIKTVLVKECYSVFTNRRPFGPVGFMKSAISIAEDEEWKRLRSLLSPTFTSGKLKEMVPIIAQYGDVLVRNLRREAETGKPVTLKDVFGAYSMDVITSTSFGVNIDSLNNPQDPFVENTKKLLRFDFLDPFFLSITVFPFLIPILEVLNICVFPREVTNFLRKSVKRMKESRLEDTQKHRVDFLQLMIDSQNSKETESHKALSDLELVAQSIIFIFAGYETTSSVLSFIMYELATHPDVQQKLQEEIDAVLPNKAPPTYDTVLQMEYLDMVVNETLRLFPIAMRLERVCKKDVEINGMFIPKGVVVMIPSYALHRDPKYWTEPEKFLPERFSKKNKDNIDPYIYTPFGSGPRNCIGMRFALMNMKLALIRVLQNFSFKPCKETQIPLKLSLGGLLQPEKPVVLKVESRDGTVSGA
Sequence of Cytochrome P450 3A7 (Homo sapiens) (P24462 whole entry, looked up): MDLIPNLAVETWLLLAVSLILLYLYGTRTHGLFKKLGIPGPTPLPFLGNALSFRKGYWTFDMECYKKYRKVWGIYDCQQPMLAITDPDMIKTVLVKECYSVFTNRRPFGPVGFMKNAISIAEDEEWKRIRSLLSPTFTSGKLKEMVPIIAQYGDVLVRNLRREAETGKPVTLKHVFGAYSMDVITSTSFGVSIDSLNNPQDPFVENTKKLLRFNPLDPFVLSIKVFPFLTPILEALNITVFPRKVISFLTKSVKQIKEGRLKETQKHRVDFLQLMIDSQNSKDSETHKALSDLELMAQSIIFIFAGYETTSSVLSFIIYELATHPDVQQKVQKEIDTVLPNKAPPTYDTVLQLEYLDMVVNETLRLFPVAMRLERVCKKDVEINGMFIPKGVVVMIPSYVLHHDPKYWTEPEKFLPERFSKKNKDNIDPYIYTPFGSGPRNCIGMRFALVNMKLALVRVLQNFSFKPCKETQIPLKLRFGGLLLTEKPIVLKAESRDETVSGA
Sequence of Caspase-3 (Homo sapiens) (P42574 whole entry, looked up): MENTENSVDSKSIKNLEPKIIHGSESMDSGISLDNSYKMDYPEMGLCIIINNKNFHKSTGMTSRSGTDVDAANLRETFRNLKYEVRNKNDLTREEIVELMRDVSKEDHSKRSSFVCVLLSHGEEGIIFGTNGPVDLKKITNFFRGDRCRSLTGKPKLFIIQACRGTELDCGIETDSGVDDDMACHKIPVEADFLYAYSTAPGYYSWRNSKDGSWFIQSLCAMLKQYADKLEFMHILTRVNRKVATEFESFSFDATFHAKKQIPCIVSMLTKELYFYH
Sequence of Cytochrome P450 2C19 (Homo sapiens) (P33261 whole entry, looked up): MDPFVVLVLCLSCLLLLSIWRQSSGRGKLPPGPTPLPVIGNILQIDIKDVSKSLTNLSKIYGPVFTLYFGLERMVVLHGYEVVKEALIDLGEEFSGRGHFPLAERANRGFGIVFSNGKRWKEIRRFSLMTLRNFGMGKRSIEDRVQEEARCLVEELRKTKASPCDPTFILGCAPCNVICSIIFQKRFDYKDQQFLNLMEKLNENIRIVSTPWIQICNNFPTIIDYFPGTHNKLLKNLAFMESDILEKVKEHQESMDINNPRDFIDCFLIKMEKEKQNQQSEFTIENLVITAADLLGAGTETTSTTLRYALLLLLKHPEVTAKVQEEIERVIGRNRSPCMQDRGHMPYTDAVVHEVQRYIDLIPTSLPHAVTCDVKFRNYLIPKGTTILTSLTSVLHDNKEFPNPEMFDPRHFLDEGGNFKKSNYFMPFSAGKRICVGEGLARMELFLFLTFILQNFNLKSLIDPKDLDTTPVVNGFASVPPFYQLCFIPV

Turning to `CCCCN(CCCC)CCCC`, the call (in the experiment with Caspase-3 (Homo sapiens); in [1]; in experiment [2]; in [3]; in experiment [4]; in experiment [5]) was inactive. Further, the call (with CYP2C8 (gene 1558); with CYP2C9 (gene 1559); in the experiment with CYP2E1 (gene 1571); in the experiment with CYP4A11 (gene 1579); in experiment [6]; in experiment [7]) was inactive. Besides, the result (in experiment [8]; in [9]; in experiment [10]; in experiment [11]; with CYP3A5 (gene 1577); in experiment [12]) was inactive. Moreover, the compound was called inactive in experiment [13] and in experiment [14].
Take `NC(=O)Cn1c(=O)cc(CCN2CCN(c3nccc4sccc34)CC2)c2ccc(F)cc21`: the compound was classed as inactive (with Caspase-3 (Homo sapiens); in experiment [1]; in experiment [2]; in experiment [3]; in [4]; in experiment [5]). The compound was classed as inactive (with CYP2C8 (gene 1558); in experiment [8]; in experiment [9]; in [11]; in the experiment with CYP3A5 (gene 1577)). Besides, the AC50 is 78 µM (active) with CYP2C9 (gene 1559); 87.6 µM (active) with CYP2E1 (gene 1571); 65.4 µM (active) in the experiment with CYP4A11 (gene 1579); 5.56 µM (active) in experiment [6]; 65.2 µM (active) in experiment [7]; 12.3 µM (active) in experiment [12]. Also, the AC50 in [13] is 62.7 µM (active); in experiment [14] it was 21.5 µM (active).
With `Cc1cccc([N+](=O)[O-])c1C`, the call (in the experiment with Caspase-3 (Homo sapiens); in experiment [1]; in experiment [2]; in experiment [3]; in [4]; in experiment [5]) was inactive. For the same compound, the outcome (with CYP2C8 (gene 1558); with CYP2C9 (gene 1559); in the experiment with CYP2E1 (gene 1571); in the experiment with CYP4A11 (gene 1579); in experiment [6]; in experiment [7]) was inactive. For the same compound, the call (in [8]; in [9]; in experiment [10]; in [11]; with CYP3A5 (gene 1577); in experiment [12]) was inactive. Besides, the call in [13] and in [14] was inactive.
